From the supplement of paper PMC10681739

Tests used:
ETS1 [1] = molecular target: T1, ETS1 (UniProt P14921); experiment: ETS1 binding intensity (PBM fluorescence), ETS1 alone (arbitrary fluorescence units); higher = stronger binding; conditions: ETS1 concentration 1 nM; RUNX1 concentration 0 nM
T1 sequence: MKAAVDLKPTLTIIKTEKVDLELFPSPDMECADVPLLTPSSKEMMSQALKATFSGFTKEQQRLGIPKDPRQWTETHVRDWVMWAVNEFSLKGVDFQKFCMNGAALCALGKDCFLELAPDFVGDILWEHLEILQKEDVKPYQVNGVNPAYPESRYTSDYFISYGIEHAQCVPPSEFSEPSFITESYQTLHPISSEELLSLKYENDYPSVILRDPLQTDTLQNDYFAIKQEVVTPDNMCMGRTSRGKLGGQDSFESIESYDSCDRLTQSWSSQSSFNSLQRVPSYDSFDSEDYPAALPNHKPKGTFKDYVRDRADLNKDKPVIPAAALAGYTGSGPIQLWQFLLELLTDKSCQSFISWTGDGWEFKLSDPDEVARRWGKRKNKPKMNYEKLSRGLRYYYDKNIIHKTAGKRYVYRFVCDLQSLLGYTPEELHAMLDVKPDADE

RUNX1 [2] = molecular target: RUNX1 (UniProt Q01196); experiment: RUNX1 binding intensity (PBM fluorescence), RUNX1 alone (arbitrary fluorescence units); higher = stronger binding; conditions: RUNX1 concentration 2 nM; ETS1 concentration 0 nM
Chain of RUNX1 (Q01196 whole entry): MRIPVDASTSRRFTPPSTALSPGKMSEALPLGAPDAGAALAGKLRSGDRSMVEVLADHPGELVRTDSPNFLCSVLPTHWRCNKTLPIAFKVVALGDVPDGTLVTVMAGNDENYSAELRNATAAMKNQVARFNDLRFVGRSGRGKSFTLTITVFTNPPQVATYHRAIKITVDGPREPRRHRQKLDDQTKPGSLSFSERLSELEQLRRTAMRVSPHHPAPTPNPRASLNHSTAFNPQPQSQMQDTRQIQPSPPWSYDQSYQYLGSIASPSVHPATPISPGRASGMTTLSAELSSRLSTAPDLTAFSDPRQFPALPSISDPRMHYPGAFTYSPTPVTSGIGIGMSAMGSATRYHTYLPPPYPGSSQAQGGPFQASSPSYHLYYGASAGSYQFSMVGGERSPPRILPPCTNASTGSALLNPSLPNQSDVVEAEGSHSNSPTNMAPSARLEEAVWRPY
Experimental: (§1)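 Cooperative gcPBM on 36-bp genomic probes with neighbouring ETS1 and RUNX1 sites. Recombinant human RUNX1 (2 nM) was incubated alone or with ETS1 (25 nM) and detected with anti-RUNX1 antibody plus Alexa488 secondary. Values are medians over 4 replicate spots; the RUNX1+ETS1 data were normalised to the RUNX1-only data. The probes sit in constant array flanks that are not printed.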

ETS1 [3] = molecular target: T1, ETS1; experiment: ETS1 binding intensity (PBM fluorescence) in presence of RUNX1, normalised to ETS1-only experiment (arbitrary fluorescence units); higher = stronger binding; conditions: ETS1 concentration 1 nM; RUNX1 concentration 25 nM
RUNX1 [4] = molecular target: RUNX1 (UniProt Q01196); experiment: RUNX1 binding intensity (PBM fluorescence) in presence of ETS1, normalised to RUNX1-only experiment (arbitrary fluorescence units); higher = stronger binding; conditions: RUNX1 concentration 2 nM; ETS1 concentration 25 nM
Experimental: as §1
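For RUNX1 binding intensity (PBM fluorescence) in presence of ETS1, normalised to RUNX1-only experiment in this document: Full-length recombinant human ETS1 or RUNX1 bound to double-stranded 36-bp genomic probes on microarrays, detected by protein-specific primary antibody and Alexa488 secondary, spot fluorescence as median of four replicate spots.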
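For RUNX1 binding intensity (PBM fluorescence), RUNX1 alone in this document: Full-length recombinant human RUNX1 bound to double-stranded 36-bp genomic probes on a high-density microarray, scored as Alexa488 fluorescence per spot via anti-RUNX1 antibody, median of four replicate spots.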

Sequence | ETS1 binding intensity (ETS1 [1]) | RUNX1 binding intensity (RUNX1 [2]) | ETS1 binding intensity (ETS1 [3]) | RUNX1 binding intensity (RUNX1 [4])
TCCCTCCTTCCGCTCTGGTTTTGTGGTTGCTTGCTG | 902 | 1490 | 1620 | 3330
GACATATCCTGCATTCTCAGAAAAACCACAGGCTAG | 391 | 1290 | 1050 | 2000
CAAACAGGTTCCGGCCGGACTACAGCGCCCACAATG | 432 | 712 | 460 | 1080
TCTTGAGGGTCAGGATGTGGTGAGGCCAGAGAAGGC | 951 | 808 | 2120 | 1420
TTTGTGCCCCAACTTCCTCTGTGGCTTTTGGGTGGG | 650 | 898 | 969 | 1480
GAGTTCCGCCTCGCCGTTTGTCCCTTGCGGTACCCG | 351 | 890 | 620 | 2030
GCAGAGAGATTGGCCGGATGCGGTGGCTCACGCCTT | 4850 | 683 | 8930 | 1140
GGCAACCCAAGGAAGTATCTCTGAAACCACACAACA | 540 | 1040 | 1190 | 1110
TTAAGGAGCTTCCGGGGCCGCGGGTAGAGGCGGGTG | 629 | 676 | 741 | 1420
GCATCATCACTTCCTGTTGTGGGCAGTCGTTGCCTG | 3300 | 843 | 5100 | 2360
GCCCAATTCCCGAATCCGGTCTGCGGCGCGCTCGGG | 583 | 768 | 507 | 1170
GCTTGCTCCCACAGGAAACCGCAGGCTTCGGGCACA | 3190 | 7370 | 9810 | 12000
CAGCTAGCCGGAAGAAGCTGCGGCGACAGCGTCCTG | 1690 | 759 | 2110 | 1020
AGTCCACACTACAGGAAACCACAGGCCTGAGCCCCA | 1580 | 2870 | 3180 | 3440
GGAACAGGAAAAGCCTCCGGCAGCCCCTGCGGGCGG | 539 | 719 | 941 | 920
AGCTGAAGGGCAGGATGTGGTTTCAGCATTCGGTGA | 3090 | 791 | 16400 | 5290
ACCCTTCCTGGAGCATTGTCGCAGCAACCACAACAG | 457 | 918 | 975 | 1200
GGACAAAACATCATAGGAAGTGGGTTTTGGGGTGAG | 1500 | 761 | 2950 | 914
GCGCACTTCCGGGCTGGTGAACGCGGTGACGTCACC | 1250 | 804 | 1210 | 1720
TTAGGCTCATGGGAAATGTGGTTTCTAAATCGCGGG | 494 | 912 | 639 | 988
AGCTAAACCCAGTTCCGGTGCTGTGGGGAGCTCAGA | 858 | 741 | 908 | 1990

Sequence | ETS1 binding intensity (ETS1 [1]) | RUNX1 binding intensity (RUNX1 [2]) | ETS1 binding intensity (ETS1 [3]) | RUNX1 binding intensity (RUNX1 [4])
ACCAGCCCAGGAAGCATCTGCGGTTCAAGTGGCCAC | 452 | 1130 | 1470 | 1750
AGGGTTGGGGAGGATGTTGTGGTTATTATTGACATA | 845 | 1570 | 4990 | 2840
TTTTTAAGGTCAGGATGTGGGCACATCTAAGGGGCA | 1330 | 816 | 1730 | 1370
ACCCCAGGTACCGGAAGACCACAATTCCCAGGAGTC | 2220 | 1020 | 3710 | 1880
GCGCCGGTGACGGAAGTGCGGTGTTGAGCGCCGGCG | 2430 | 758 | 3070 | 1300
GTCTTAGGTCGGAAGTCTGTGGTCCCTGTTCACATG | 796 | 835 | 910 | 953
CGACAGAGGACACTTCCTTTTGCGGGTGGCGGCGAA | 550 | 697 | 1170 | 1460
GCCTGTGGAGTTGCAGGATGTGGTTGGCGAAAAGAA | 2130 | 905 | 7880 | 1360
GGTGGCCGCCGGAAGTGTGACCGCGGGAGGGGAGTG | 7650 | 743 | 25500 | 2690
GGAGGAAGTGACACCCACCCACTGCCCCCGCAAGGT | 962 | 797 | 987 | 963
ACGTACGGGATGTGGGAGGTTTGTTTTGACCACACC | 492 | 830 | 936 | 1160
GAGGAAGAGTCTTCCTGTAACCACTAGAGGGCGCTG | 592 | 705 | 663 | 960
GCCGTGGGTACGACCGGAAGCCGCAGGTGGGTGAAG | 18000 | 772 | 35000 | 1540
CACCCGCCCCCCGGAAGTGCCGGTGGTTGGGCTCCG | 5120 | 703 | 7610 | 1540
CTCCAGGGACAACCCGGAAACCACATTGCCCAGCGT | 2230 | 982 | 6990 | 1500
CTACAGGAAGTTCGAACTGGGCGGAGCCCACCGCAG | 1320 | 658 | 1950 | 1120
GTCGTCCCGGAAACCGGGATGCGGTTATCAGAGCGA | 1860 | 1000 | 7110 | 3180
GGGGGCGGAAGTTTCGGTGCATTGTGGGTTCTCCTG | 1260 | 920 | 1980 | 1140
TTCACAACACAGGATGTGCGGTATTATACGGCAAAG | 5120 | 898 | 11200 | 2390
CTCACTTCCCCGGCAGCTCCCTCGCCCCGACCGCAG | 406 | 1910 | 479 | 2740
AGAAACATCCTGCCCAGCCACCTGACCACAAGGCAC | 377 | 1280 | 1070 | 3130

Sequence | ETS1 binding intensity (ETS1 [1]) | RUNX1 binding intensity (RUNX1 [2]) | ETS1 binding intensity (ETS1 [3]) | RUNX1 binding intensity (RUNX1 [4])
GAAGCAGACAGGAAGTGGGTCTGAGCGGTGGAGGGA | 7670 | 690 | 8610 | 1910
TGCAGCTTCCTGTCTGAGGCTTTGTGGTCCTTTCAT | 753 | 862 | 889 | 2480
GGCGGTGACCGGAAGAGCTGAGTCACCGCAGGCGAC | 4020 | 813 | 11300 | 1600
ACGAGGTTGGCCTCATCCGGTGGTTTTCGCAGCACG | 1290 | 837 | 1280 | 1710
TACTAGTTTGGGGCATCCTGTGGTATAGGGGAAGCA | 4100 | 797 | 4560 | 1080
ACTTACTTCCCGACGTCACAGCCACCGAAACCACAG | 468 | 1410 | 464 | 2090
GCAGGGGCCCATTTCCTGCCACAAGCCCACACAGGA | 1390 | 749 | 1280 | 1750
AGCCACGGACTTCCGCCTACAGGTCGCCGCAGGTCC | 701 | 756 | 882 | 1700
GGTGGCAACATCCTGGGGAGGGGAACCCACAGGGGA | 364 | 835 | 452 | 1100
CTGAGCCGGGACCGGAAGCCGCACCGCCCCCCGCGC | 18400 | 828 | 21700 | 1770
TCGGCGGATATGAAAAAAAGTCCGTGGTCACGTGCA | 475 | 730 | 582 | 877
TACCTACATCCTGCCACCACCCGAGGGGACCGCAAG | 496 | 1050 | 974 | 2810
ATAAACAGGAAGCTGAGTATGTGACCACAGACATTC | 1670 | 840 | 5200 | 1630
TGGGCTTTGCAGGAAGCTGTGGTTCACCTACAGCCT | 1160 | 692 | 2110 | 866
CCCCCACATCCTGTTTGGTTTGTGGGACACCTCAAC | 2100 | 849 | 2550 | 4080
TGCGCCGGAAGTGCATGAGCTGCCGATGTGGTGCTT | 4760 | 715 | 5410 | 1220
GGGCCCACATCCGGCGCGCGCAACCGCAGCCTACTG | 1120 | 2530 | 6540 | 13100
CTGGGCTCGCCAGGCGGAAGTGGTTGGAGACTGCGT | 6330 | 668 | 9090 | 1510
CTACGACTTCCGTGATGCCTTGCGGTTGCTGTAGCC | 524 | 2700 | 1380 | 8450
AGAAGCAGGCATGCAGGATGTGGTTAGTGCATGGTA | 2230 | 900 | 17400 | 3740
TCCCTCATGAGCTTCTTCCGCCCGCAACACGAGACT | 481 | 1280 | 481 | 1840

Sequence | ETS1 binding intensity (ETS1 [1]) | RUNX1 binding intensity (RUNX1 [2]) | ETS1 binding intensity (ETS1 [3]) | RUNX1 binding intensity (RUNX1 [4])
ACACACTGACTTCCTGTTGTGGGAGATAAAGTGTGG | 2500 | 698 | 2780 | 1730
AGGACACAGACAGGAAACCCGCAGGCTTTGTTTTTT | 2580 | 859 | 5290 | 1470
GAGGAGGAAAGCGGAAGCGCTGCCCGCAGTGGTAGG | 4260 | 651 | 8570 | 1270
GGGACGGGGAGGGCAGGATGTGGTCGCTCTTCCCTC | 3320 | 822 | 9330 | 1750
ATGTCCCCAGGAGGATGTGGTGTGTCCACAGGAGGA | 759 | 742 | 1650 | 875
GAACCACTTCCCTGAAACCATTTACCACATAAATCT | 383 | 1510 | 904 | 2470
TGGGGTGGTGACATGGGATGTGGTTTTGGGGTTGCA | 510 | 974 | 3860 | 1070
GGACCGGAAGTTAAGGCGTTCGCGGCGTGTGGTAAG | 8560 | 626 | 11800 | 1560
CATCAAGTATTTCCTCACGCAAGCAACCGCATCCAT | 392 | 1180 | 634 | 1380
AGTCTCGTTTCCTGTGCGCTGTGGCCACCTGGCAGC | 1110 | 716 | 1050 | 1790
CCAGCTACACAGGATGCTGCGGTGGGCGGAATGCTC | 2160 | 801 | 9170 | 1970
GCAATGCCGCTACCGGAAGTGCGGGTCGCGCTCCCG | 26000 | 749 | 26000 | 1620
CTGCAGATGCATTTCCTTTTTGTGGTAGCAAGCGTG | 570 | 805 | 932 | 1470
TTGGTTGTTGCCAGAGGATGTGGGTTGGCGGGGGAG | 1690 | 897 | 4480 | 933
CCCCCTGAACATCCGGGGCCTTTTAACCGCCCACGG | 1290 | 937 | 1690 | 1790
TTGTCACGTCCGGCACGCCGCGAACCGCAAGGAACC | 571 | 1270 | 1800 | 2720
AGCGGCTGCACAGGAAGTTGGTTTTCACAAAGGCAA | 5520 | 658 | 6650 | 1190
TACGGGAACTTCCTTTTCTTGTGGTGTGGCCGGGTC | 571 | 873 | 853 | 2050
